# Test results as given in the supplement of paper PMC8728848.
# About 410 targets per protein were measured; listed, in parts, are those with the strongest signals and a random draw of the rest.
# Legend:
# Assay in all cases: glycan array binding signal (z-score within array); higher = stronger binding
# Conditions in all cases: glycan notation: IUPAC condensed, linker removed
# [1] = target: Fuc(a1-2)Gal(b1-3)GalNAc(a1-3)[Fuc(a1-2)]Gal(b1-4)Glc
# Outline: (§1)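 Arrays were curated from the Consortium for Functional Glycomics database, 3228 in total, and kept only where the protein sequence was available. Binding is expressed as a within-array Z-score. This score was averaged across arrays of the same protein sequence at different concentrations or buffers and across linkers, and negative values can be read as non-binding.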
# [2] = target: Fuc(a1-2)Gal(b1-3)GalNAc(a1-3)[Fuc(a1-2)]Gal(b1-4)GlcNAc
# Outline: as §1
# [3] = target: Fuc(a1-2)Gal(b1-3)GalNAc(b1-4)[Neu5Ac(a2-3)]Gal(b1-4)Glc
# Outline: as §1
# [4] = target: Fuc(a1-2)Gal(b1-3)GlcNAc(b1-3)[Fuc(a1-2)Gal(b1-3)GlcNAc(b1-6)]GalNAc
# Outline: as §1
# [5] = target: Fuc(a1-2)Gal(b1-4)GlcNAc(b1-2)[Fuc(a1-2)Gal(b1-4)GlcNAc(b1-4)]Man(a1-3)[Fuc(a1-2)Gal(b1-4)GlcNAc(b1-2)Man(a1-6)]Man(b1-4)GlcNAc(b1-4)GlcNAc
# Outline: as §1
# [6] = target: Fuc(a1-2)Gal(b1-4)GlcNAc(b1-3)Gal(b1-4)GlcNAc(b1-2)Man(a1-3)[Fuc(a1-2)Gal(b1-4)GlcNAc(b1-3)Gal(b1-4)GlcNAc(b1-2)Man(a1-6)]Man(b1-4)GlcNAc(b1-4)GlcNAc
# Outline: as §1
# [7] = target: Fuc(a1-2)Gal(b1-4)GlcNAc6S
# Outline: as §1
# [8] = target: Fuc(a1-2)Gal(b1-4)[Fuc(a1-3)]GlcNAc(b1-2)[Fuc(a1-2)Gal(b1-4)[Fuc(a1-3)]GlcNAc(b1-4)]Man(a1-3)[Fuc(a1-2)Gal(b1-4)[Fuc(a1-3)]GlcNAc(b1-2)Man(a1-6)]Man(b1-4)GlcNAc(b1-4)GlcNAc
# Outline: as §1
# [9] = target: Fuc(a1-2)[Gal(a1-3)]Gal(b1-3)GalNAc
# Outline: as §1
# [10] = target: Fuc(a1-2)[Gal(a1-3)]Gal(b1-4)[Fuc(a1-3)]GlcNAc
# Outline: as §1
# [11] = target: Fuc(a1-3)[Gal(b1-4)]GlcNAc(b1-3)Gal(b1-3)[Fuc(a1-4)]GlcNAc
# Outline: as §1
# Gal(a1-3)Gal(b1-3)GlcNAc = target: Gal(a1-3)Gal(b1-3)GlcNAc
# Outline: as §1
# Gal(a1-3)GalNAc = target: Gal(a1-3)GalNAc
# Outline: as §1
# [12] = target: Gal(b1-3)GalNAc(a1-3)[Fuc(a1-2)]Gal(b1-4)Glc
# Outline: as §1
# [13] = target: Gal(b1-3)GalNAc(a1-3)[Fuc(a1-2)]Gal(b1-4)GlcNAc
# Outline: as §1
# [14] = target: Gal(b1-3)GlcNAc(b1-3)Gal(b1-4)[Fuc(a1-3)]GlcNAc
# Outline: as §1
# [15] = target: Gal(b1-3)GlcNAc(b1-6)GalNAc
# Outline: as §1
# Gal(b1-4)Glc6S = target: Gal(b1-4)Glc6S
# Outline: as §1
# [16] = target: Gal(b1-4)GlcNAc(b1-2)Man(a1-6)[GlcNAc(b1-2)Man(a1-3)]Man(b1-4)GlcNAc(b1-4)GlcNAc
# Outline: as §1
# [17] = target: Gal(b1-4)GlcNAc(b1-2)[Gal(b1-4)GlcNAc(b1-4)]Man(a1-3)[GlcNAc(b1-4)][Gal(b1-4)GlcNAc(b1-2)Man(a1-6)]Man(b1-4)GlcNAc(b1-4)GlcNAc
# Outline: as §1
# [18] = target: Gal(b1-4)GlcNAc(b1-3)Gal(b1-4)GlcNAc(b1-2)Man(a1-3)[Gal(b1-4)GlcNAc(b1-3)Gal(b1-4)GlcNAc(b1-2)Man(a1-6)]Man(b1-4)GlcNAc(b1-4)GlcNAc
# Outline: as §1
# [19] = target: Gal(b1-4)GlcNAc(b1-3)Gal(b1-4)GlcNAc(b1-3)[Gal(b1-4)GlcNAc(b1-3)Gal(b1-4)GlcNAc(b1-6)]GalNAc
# Outline: as §1
# Gal(b1-4)GlcNAc6P = target: Gal(b1-4)GlcNAc6P
# Outline: as §1
# Gal3S(b1-3)GalNAc = target: Gal3S(b1-3)GalNAc
# Outline: as §1
# Gal3S4S(b1-4)GlcNAc = target: Gal3S4S(b1-4)GlcNAc
# Outline: as §1
# GalNAc(a1-3)Gal = target: GalNAc(a1-3)Gal
# Outline: as §1
# GalNAc(b1-3)GalNAc = target: GalNAc(b1-3)GalNAc
# Outline: as §1
# [20] = target: GlcNAc(b1-2)Man(a1-3)[GlcNAc(b1-2)Man(a1-6)]Man(b1-4)GlcNAc(b1-4)GlcNAc
# Outline: as §1
# [21] = target: GlcNAc(b1-2)Man(a1-3)[GlcNAc(b1-4)][GlcNAc(b1-2)Man(a1-6)]Man(b1-4)GlcNAc(b1-4)GlcNAc
# Outline: as §1
# [22] = target: GlcNAc(b1-2)[GlcNAc(b1-4)]Man(a1-3)[GlcNAc(b1-4)][GlcNAc(b1-2)[GlcNAc(b1-6)]Man(a1-6)]Man(b1-4)GlcNAc(b1-4)[Fuc(a1-6)]GlcNAc
# Outline: as §1
# [23] = target: GlcNAc(b1-3)Gal(b1-4)GlcNAc(b1-3)Gal(b1-4)GlcNAc(b1-2)Man(a1-3)[GlcNAc(b1-3)Gal(b1-4)GlcNAc(b1-3)Gal(b1-4)GlcNAc(b1-2)Man(a1-6)]Man(b1-4)GlcNAc(b1-4)[Fuc(a1-6)]GlcNAc
# Outline: as §1
# [24] = target: GlcNAc(b1-3)Gal(b1-4)GlcNAc(b1-6)[GlcNAc(b1-3)Gal(b1-3)]GalNAc
# Outline: as §1
# [25] = target: GlcNAc(b1-4)GlcNAc(b1-4)GlcNAc
# Outline: as §1
# Kdn(a2-3)Gal(b1-3)GalNAc = target: Kdn(a2-3)Gal(b1-3)GalNAc
# Outline: as §1
# Kdn(a2-6)Gal(b1-4)GlcNAc = target: Kdn(a2-6)Gal(b1-4)GlcNAc
# Outline: as §1
# [26] = target: Man(a1-2)Man(a1-3)[Man(a1-2)Man(a1-6)]Man(a1-6)[Man(a1-2)Man(a1-2)Man(a1-3)]Man(b1-4)GlcNAc(b1-4)GlcNAc
# Outline: as §1
# [27] = target: Man(a1-3)[Man(a1-6)]Man(a1-6)[Man(a1-2)Man(a1-3)]Man(b1-4)GlcNAc(b1-4)GlcNAc
# Outline: as §1
# [28] = target: Neu5Ac(a2-3)Gal(b1-4)GlcNAc(b1-3)Gal(b1-4)GlcNAc(b1-2)Man(a1-3)[Neu5Ac(a2-3)Gal(b1-4)GlcNAc(b1-3)Gal(b1-4)GlcNAc(b1-2)Man(a1-6)]Man(b1-4)GlcNAc(b1-4)GlcNAc
# Outline: as §1
# [29] = target: Neu5Ac(a2-3)Gal(b1-4)GlcNAc(b1-3)Gal(b1-4)GlcNAc(b1-3)Gal(b1-4)GlcNAc(b1-2)Man(a1-3)[Neu5Ac(a2-3)Gal(b1-4)GlcNAc(b1-3)Gal(b1-4)GlcNAc(b1-3)Gal(b1-4)GlcNAc(b1-2)Man(a1-6)]GalNAc
# Outline: as §1
# [30] = target: Neu5Ac(a2-3)Gal(b1-4)GlcNAc(b1-3)Gal(b1-4)GlcNAc(b1-3)[Neu5Ac(a2-3)Gal(b1-4)GlcNAc(b1-3)Gal(b1-4)GlcNAc(b1-6)]GalNAc
# Outline: as §1
# [31] = target: Neu5Ac(a2-3)GalNAc(b1-4)GlcNAc
# Outline: as §1
# [32] = target: Neu5Ac(a2-3)[GalNAc(b1-4)]Gal(b1-4)Glc
# Outline: as §1
# [33] = target: Neu5Ac(a2-3)[GalNAc(b1-4)]Gal(b1-4)GlcNAc(b1-3)GalNAc
# Outline: as §1
# [34] = target: Neu5Ac(a2-6)Gal(b1-4)GlcNAc(b1-3)Gal(b1-4)GlcNAc(b1-3)GalNAc
# Outline: as §1
# [35] = target: Neu5Ac(a2-6)Gal(b1-4)GlcNAc(b1-3)Gal(b1-4)GlcNAc(b1-3)[Neu5Ac(a2-6)Gal(b1-4)GlcNAc(b1-3)Gal(b1-4)GlcNAc(b1-6)]GalNAc
# Outline: as §1
# [36] = target: Neu5Ac(a2-6)Gal(b1-4)GlcNAc(b1-6)[Gal(b1-3)GlcNAc(b1-3)]Gal(b1-4)Glc
# Outline: as §1
# [37] = target: Neu5Ac(a2-6)GlcNAc(b1-4)GlcNAc
# Outline: as §1
# [38] = target: Neu5Ac(a2-8)Neu5Ac(a2-3)Gal(b1-4)Glc
# Outline: as §1
# [39] = target: Neu5Ac(a2-8)Neu5Ac(a2-8)Neu5Ac
# Outline: as §1
# Neu5Ac(b1-6)GalNAc = target: Neu5Ac(b1-6)GalNAc
# Outline: as §1
binder,measurement,setting,value
"ABA (Agaricus bisporus), Q00022 (protein) MTYTISIRVYQTTPKGFFRPVERTNWKYANGGTWDEVRGEYVLTMGGSGTSGSLRFVSSDTDESFVATFGVHNYKRWCDIVTNLTNEQTALVINQEYYGVPIRDQARENQLTSYNVANAKGRRFAIEYTVTEGDNLKANLIIG",glycan array binding signal (z-score),[1],-0.201
same,glycan array binding signal (z-score),[2],0.475
same,glycan array binding signal (z-score),[3],-0.192
same,glycan array binding signal (z-score),[4],-0.172
same,glycan array binding signal (z-score),[5],-0.048
same,glycan array binding signal (z-score),[6],-0.157
same,glycan array binding signal (z-score),[7],-0.289
same,glycan array binding signal (z-score),[8],0.231
same,glycan array binding signal (z-score),[9],-0.239
same,glycan array binding signal (z-score),[10],-0.155
same,glycan array binding signal (z-score),[11],-0.058
same,glycan array binding signal (z-score),Gal(a1-3)Gal(b1-3)GlcNAc,-0.192
same,glycan array binding signal (z-score),Gal(a1-3)GalNAc,-0.118
same,glycan array binding signal (z-score),[12],3.56
same,glycan array binding signal (z-score),[13],3.27
same,glycan array binding signal (z-score),[14],-0.245
same,glycan array binding signal (z-score),[15],-0.25
same,glycan array binding signal (z-score),Gal(b1-4)Glc6S,-0.203
same,glycan array binding signal (z-score),[16],2.81
same,glycan array binding signal (z-score),[17],-0.25
same,glycan array binding signal (z-score),[18],2.52
same,glycan array binding signal (z-score),[19],1.8
same,glycan array binding signal (z-score),Gal(b1-4)GlcNAc6P,-0.104
same,glycan array binding signal (z-score),Gal3S(b1-3)GalNAc,2.46
same,glycan array binding signal (z-score),Gal3S4S(b1-4)GlcNAc,-0.254
same,glycan array binding signal (z-score),GalNAc(a1-3)Gal,-0.234
same,glycan array binding signal (z-score),GalNAc(b1-3)GalNAc,0.071
same,glycan array binding signal (z-score),[20],5.72
same,glycan array binding signal (z-score),[21],2.54
same,glycan array binding signal (z-score),[22],-0.287
same,glycan array binding signal (z-score),[23],1.39
same,glycan array binding signal (z-score),[24],2.74
same,glycan array binding signal (z-score),[25],-0.093
same,glycan array binding signal (z-score),Kdn(a2-3)Gal(b1-3)GalNAc,0.099
same,glycan array binding signal (z-score),Kdn(a2-6)Gal(b1-4)GlcNAc,-0.239
same,glycan array binding signal (z-score),[26],0.46
same,glycan array binding signal (z-score),[27],2.82
same,glycan array binding signal (z-score),[28],2.72
same,glycan array binding signal (z-score),[29],2.8
same,glycan array binding signal (z-score),[30],0
same,glycan array binding signal (z-score),[31],-0.276
same,glycan array binding signal (z-score),[32],-0.249
same,glycan array binding signal (z-score),[33],1.31
same,glycan array binding signal (z-score),[34],-0.201
same,glycan array binding signal (z-score),[35],2.26
same,glycan array binding signal (z-score),[36],-0.255
same,glycan array binding signal (z-score),[37],-0.229
same,glycan array binding signal (z-score),[38],-0.267
same,glycan array binding signal (z-score),[39],-0.247
same,glycan array binding signal (z-score),Neu5Ac(b1-6)GalNAc,-0.191
